# Experimental data taken from the supplement of paper PMC6555819.
# Test system: THRa homodimer (NR concentration 90 nM)
# Assay: PBM binding z-score (relative to random genomic background probes); higher = stronger binding; sequences stand for … in GC…GCGATTGACAGCGTAGAATGAAGG
# Method in brief: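 Binding buffer was PBS pH 7.4 with 2% milk, 0.02% Triton X-100, 1 mM DTT, 0.2 mg/mL BSA and 0.4 mg/ml salmon testes DNA. In it, ligand-free nuclear receptor dimers were incubated 1 h on custom Agilent 4×180K protein-binding microarrays carrying double-stranded probes. Antibodies against each partner (one per run) detected binding, and z-scores were calculated against random background probes after regression normalization of scanned fluorescence.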
row,Sequence,PBM binding z-score
1,GCGGCTAGGTCAGGTTGGTCAGCTAACGGGTACG,0.788
2,TCTAGCAGGCCAGAGGGTCACTCATGAGGTACGG,-0.102
3,ACTTACGGGTCAACGAGGTTATCGCACGCGTATA,1.23
4,CTCGAAAAGTCGGTTGAGGTGAGTATACGGATAA,1.15
5,AGATTGAGGTTATTAAGATCAGGGAATTGCGGTC,0.869
6,CATACAGGGTCAGCTAGGCCAGAGGAGGGACGGC,0.692
7,GCTTGCAGGCCATTTGGGTCACTCAATGACGGGC,0.686
8,TATACAGGGTCAAATGCCAGAGTACGAATGTCGA,0.982
9,TGAATGAGGTTAAGGATCAGGGAACGTGGCGTCG,0.88
10,TAGCCTAGGTCATGCGGGCCAGTGTAGTGTCGGC,0.878
11,CGAGACAGGTGAGAAGGTAACTCAGCCTCGATTA,-0.411
12,CCTAATTGGTCAAGGTCACACACGCTATAGGTAC,4.13
13,CAAACTAGGTCACAGAGGTAAAAGTCCGTGCGTA,1.63
14,CCGAGTAGGTTATGGGGAATTCAGGCAACGGTGA,0.701
15,GCGACTGGGGCATCAGAAGGTTACCATAACTTAA,-0.47
16,TCTATTAGTTGAAGGGCAACTGACGAGTCCGTTT,-0.0338
17,TGAATGAGGTTACAAGATCAGGGAACGTTGCAAA,0.329
18,TCTTGTAGATCAAAGGTTAAGAATGCCGAAGCCT,-0.308
19,ATCGAAAGGTCGACGAGGTGAATATACACCGTTT,1.54
20,CATACAGGGTCAGCTAGGCCAGAGTGGGGACGGC,1.52
21,TCATATAGATAAAGGTGAAAGTCGAACGATATGA,-0.268
22,CTAGAAAGGTCGGTTGAGGTGAGTATACGGATAA,1.71
